# Measured values: the supplement of paper PMC10849652
# About 8,800 targets were measured; listed, in parts, are those with a hit and a random draw of the rest. About 0.5% of all pairs of compound and target were hits. A number with no mark means an inactive call.
# Compound: CC1=C2C(=CC=C1)N=C(N(C2=O)C3=CC=CC=C3C)CN4C=NC5=C(N=CN=C54)N
# Assay: log2 fold change, soluble protein after heating vs DMSO (PISA); higher = thermal stabilisation; K562 lysate, 10 uM; active = over 0.2 and 3.5 SD of the protein, either way, in both replicates (recomputed)
# Method in brief: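 K562 pellets were dounce-homogenised in PBS pH 7.4 containing 1 mM MgCl2, and the crude extract, at 1 mg/mL protein, was exposed to 10 μM compound for 30 min. Aliquots were heated for 3 min across 48°C-58°C, pooled, brought to 0.5% NP-40 at 4°C and spun at 21,000xg for 90 min, with the supernatant taken as soluble protein. TMTpro 16plex LC-MS/MS with equalised channel sums quantified that protein. Values are log-two fold changes in thermal stability relative to solvent controls, taken from duplicates.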
# UniProt Q53EL6, sequence (Q53EL6 whole entry, looked up): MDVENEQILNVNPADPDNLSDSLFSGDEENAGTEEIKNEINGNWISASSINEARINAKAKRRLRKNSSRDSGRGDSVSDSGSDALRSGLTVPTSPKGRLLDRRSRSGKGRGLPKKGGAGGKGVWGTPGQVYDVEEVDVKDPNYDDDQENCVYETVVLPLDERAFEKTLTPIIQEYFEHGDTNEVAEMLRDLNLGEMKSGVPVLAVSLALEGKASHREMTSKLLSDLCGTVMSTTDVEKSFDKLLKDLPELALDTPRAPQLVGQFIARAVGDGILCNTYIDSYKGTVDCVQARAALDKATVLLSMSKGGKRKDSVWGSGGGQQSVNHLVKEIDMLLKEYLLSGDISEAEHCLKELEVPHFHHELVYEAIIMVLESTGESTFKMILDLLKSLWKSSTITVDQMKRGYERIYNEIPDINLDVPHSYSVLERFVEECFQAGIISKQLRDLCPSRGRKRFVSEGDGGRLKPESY
# UniProt Q96LW4, sequence (Q96LW4 whole entry, looked up): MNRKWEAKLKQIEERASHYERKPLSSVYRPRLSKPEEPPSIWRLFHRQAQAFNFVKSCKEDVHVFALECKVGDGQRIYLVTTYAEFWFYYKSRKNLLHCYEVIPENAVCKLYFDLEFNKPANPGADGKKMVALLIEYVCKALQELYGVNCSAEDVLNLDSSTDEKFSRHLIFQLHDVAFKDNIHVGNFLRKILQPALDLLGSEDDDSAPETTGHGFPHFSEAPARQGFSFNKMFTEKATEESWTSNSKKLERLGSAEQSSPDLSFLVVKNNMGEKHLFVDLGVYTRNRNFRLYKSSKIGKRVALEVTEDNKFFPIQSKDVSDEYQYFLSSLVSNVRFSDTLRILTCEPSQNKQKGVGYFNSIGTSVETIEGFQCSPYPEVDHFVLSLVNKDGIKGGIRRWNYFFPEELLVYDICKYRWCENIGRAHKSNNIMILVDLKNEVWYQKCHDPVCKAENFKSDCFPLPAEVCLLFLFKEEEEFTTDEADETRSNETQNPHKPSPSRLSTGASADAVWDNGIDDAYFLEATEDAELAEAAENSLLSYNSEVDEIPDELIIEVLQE
# UniProt Q9BZL6, sequence (Q9BZL6 whole entry, looked up): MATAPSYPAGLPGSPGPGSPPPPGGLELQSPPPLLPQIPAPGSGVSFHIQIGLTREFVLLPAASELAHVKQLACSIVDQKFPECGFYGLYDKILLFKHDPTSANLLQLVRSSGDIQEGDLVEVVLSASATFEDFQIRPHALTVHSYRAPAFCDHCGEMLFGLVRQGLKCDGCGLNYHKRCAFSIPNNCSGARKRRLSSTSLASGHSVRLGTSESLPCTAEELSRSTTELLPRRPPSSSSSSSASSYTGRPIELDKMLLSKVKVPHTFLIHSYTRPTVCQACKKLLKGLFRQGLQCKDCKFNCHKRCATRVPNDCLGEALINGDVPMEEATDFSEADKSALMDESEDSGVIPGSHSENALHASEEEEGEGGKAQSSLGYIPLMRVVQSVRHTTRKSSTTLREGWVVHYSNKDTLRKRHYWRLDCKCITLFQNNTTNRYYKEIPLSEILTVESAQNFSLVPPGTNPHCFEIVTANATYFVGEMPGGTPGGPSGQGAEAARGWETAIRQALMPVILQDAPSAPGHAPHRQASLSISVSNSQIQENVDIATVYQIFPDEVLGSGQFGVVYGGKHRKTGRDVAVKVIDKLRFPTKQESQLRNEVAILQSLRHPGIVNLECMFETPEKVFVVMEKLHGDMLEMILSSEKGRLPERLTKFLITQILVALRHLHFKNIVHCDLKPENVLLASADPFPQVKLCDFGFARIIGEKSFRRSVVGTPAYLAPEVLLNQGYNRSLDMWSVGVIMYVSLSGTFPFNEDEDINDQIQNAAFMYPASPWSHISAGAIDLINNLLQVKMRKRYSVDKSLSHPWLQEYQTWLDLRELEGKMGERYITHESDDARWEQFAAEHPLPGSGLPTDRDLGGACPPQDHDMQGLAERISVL
# UniProt O94906, sequence (O94906 whole entry, looked up): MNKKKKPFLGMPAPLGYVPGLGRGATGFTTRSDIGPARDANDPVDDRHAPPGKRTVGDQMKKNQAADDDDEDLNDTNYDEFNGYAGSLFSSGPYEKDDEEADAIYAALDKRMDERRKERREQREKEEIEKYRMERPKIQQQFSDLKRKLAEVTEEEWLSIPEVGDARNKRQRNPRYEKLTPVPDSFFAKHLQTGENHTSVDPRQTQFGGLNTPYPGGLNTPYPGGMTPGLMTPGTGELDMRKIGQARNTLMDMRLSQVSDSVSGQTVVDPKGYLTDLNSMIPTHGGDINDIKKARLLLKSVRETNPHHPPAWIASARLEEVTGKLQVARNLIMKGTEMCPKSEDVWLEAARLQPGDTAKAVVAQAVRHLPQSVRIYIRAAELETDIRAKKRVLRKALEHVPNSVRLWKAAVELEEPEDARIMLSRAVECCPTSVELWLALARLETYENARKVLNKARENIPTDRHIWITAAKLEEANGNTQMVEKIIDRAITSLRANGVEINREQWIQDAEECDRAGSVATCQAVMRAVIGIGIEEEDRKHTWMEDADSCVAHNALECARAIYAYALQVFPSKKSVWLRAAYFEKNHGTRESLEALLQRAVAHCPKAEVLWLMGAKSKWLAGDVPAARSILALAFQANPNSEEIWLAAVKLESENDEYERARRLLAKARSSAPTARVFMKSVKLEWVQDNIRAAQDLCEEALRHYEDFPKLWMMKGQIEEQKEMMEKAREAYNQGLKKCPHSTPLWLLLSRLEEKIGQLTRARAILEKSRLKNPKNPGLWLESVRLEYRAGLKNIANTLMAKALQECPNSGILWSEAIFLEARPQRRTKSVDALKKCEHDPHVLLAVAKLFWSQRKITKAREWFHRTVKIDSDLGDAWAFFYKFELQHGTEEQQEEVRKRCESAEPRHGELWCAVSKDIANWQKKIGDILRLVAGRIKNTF
# UniProt Q8WUM4, sequence (Q8WUM4 whole entry, looked up): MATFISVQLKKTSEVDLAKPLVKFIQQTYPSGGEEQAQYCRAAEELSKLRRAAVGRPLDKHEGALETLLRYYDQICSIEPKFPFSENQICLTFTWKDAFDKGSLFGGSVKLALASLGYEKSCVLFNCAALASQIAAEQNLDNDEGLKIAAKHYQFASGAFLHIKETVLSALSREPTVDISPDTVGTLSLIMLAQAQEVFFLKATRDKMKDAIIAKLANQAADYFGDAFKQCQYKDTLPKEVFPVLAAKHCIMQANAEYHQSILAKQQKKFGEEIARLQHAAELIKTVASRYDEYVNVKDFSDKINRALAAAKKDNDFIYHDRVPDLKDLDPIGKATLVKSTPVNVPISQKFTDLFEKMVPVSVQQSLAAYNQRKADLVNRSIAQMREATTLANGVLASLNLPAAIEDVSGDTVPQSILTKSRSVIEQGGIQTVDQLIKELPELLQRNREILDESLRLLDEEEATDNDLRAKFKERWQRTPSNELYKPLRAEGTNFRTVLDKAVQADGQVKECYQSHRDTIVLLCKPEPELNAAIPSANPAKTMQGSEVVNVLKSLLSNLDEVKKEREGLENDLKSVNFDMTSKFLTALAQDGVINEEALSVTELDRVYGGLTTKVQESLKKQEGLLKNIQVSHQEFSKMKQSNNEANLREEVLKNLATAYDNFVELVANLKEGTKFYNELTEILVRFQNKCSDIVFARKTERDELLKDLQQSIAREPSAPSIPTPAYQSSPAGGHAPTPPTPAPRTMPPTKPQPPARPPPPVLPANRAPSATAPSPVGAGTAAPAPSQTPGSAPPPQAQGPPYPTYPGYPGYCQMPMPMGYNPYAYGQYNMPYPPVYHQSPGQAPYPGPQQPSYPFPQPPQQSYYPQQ
# UniProt O00459, sequence (O00459 whole entry, looked up): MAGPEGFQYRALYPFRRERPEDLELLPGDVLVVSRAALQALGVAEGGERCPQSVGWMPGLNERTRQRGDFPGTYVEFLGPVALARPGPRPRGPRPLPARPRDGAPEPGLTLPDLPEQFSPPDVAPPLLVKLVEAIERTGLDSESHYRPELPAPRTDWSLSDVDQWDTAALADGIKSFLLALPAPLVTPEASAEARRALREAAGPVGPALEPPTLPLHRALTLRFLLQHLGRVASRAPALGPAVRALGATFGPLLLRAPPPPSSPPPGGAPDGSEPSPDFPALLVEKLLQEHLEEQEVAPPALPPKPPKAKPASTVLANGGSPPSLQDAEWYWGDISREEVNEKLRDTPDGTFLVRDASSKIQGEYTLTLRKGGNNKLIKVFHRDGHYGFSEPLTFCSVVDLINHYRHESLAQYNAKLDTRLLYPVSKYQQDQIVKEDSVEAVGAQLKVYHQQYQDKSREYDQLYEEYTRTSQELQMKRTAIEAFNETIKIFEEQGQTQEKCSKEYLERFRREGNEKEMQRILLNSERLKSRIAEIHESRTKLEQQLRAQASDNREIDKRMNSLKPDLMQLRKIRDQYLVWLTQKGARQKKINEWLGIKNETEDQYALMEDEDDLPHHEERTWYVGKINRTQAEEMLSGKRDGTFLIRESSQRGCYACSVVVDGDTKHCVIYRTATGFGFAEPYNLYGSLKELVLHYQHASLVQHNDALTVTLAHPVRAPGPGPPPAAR
# UniProt P49642, sequence (P49642 whole entry, looked up): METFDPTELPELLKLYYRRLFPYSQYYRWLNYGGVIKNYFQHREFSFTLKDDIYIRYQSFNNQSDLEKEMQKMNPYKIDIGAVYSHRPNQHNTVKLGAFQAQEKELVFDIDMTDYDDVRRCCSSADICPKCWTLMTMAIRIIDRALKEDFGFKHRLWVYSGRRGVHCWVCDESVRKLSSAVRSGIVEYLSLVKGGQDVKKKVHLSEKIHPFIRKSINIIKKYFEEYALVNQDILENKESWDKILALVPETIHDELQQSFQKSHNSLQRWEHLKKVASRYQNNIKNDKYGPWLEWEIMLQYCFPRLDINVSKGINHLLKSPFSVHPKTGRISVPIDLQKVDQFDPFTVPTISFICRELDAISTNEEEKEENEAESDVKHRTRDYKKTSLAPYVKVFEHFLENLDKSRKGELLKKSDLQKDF
# UniProt Q15004, sequence (Q15004 whole entry, looked up): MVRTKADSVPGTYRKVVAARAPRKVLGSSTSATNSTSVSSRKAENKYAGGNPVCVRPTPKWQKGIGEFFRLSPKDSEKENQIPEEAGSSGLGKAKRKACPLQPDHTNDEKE
row,Target,log2 fold change
1,PRKD2 isoform 3 (UniProt Q9BZL6),0.121
2,PIK3C3 (UniProt Q8NEB9),-0.036
3,PCLAF (UniProt Q15004),-0.037
4,PRKRA (UniProt O75569),0.031
5,PSTPIP2 (UniProt Q9H939),0.046
6,PRIM1 (UniProt P49642),-0.018
7,PRKAR2B (UniProt P31323),0.011
8,PPP3CA isoform 2 (UniProt Q08209),-0.017
9,PPP2R5B (UniProt Q15173),-0.024
10,PDE2A (UniProt O00408),0.163
11,PDCD6IP (UniProt Q8WUM4),0.037
12,PRPF6 (UniProt O94906),-0.012
13,PDS5A (UniProt Q29RF7),0.017
14,PIP4K2C (UniProt Q8TBX8),-0.113
15,PYCR2 (UniProt Q96C36),0.013
16,POLA1 (UniProt P09884),0.037
17,PIK3R1 (UniProt P27986),0.313
18,PPP1R12B isoform 6 (UniProt O60237),0.088
19,PUM1 isoform 3 (UniProt Q14671),0.024

row,Target,log2 fold change
1,PXMP4 (UniProt Q9Y6I8),-0.026
2,PCBP2 (UniProt F8W0G4),0.043
3,POC5 (UniProt Q8NA72),0.161
4,PDCD10 (UniProt Q9BUL8),-0.013
5,PLIN2 (UniProt Q99541),0.021
6,PRIMPOL (UniProt Q96LW4),-0.015
7,PDCD4 (UniProt Q53EL6),-0.007
8,PHACTR4 isoform 2 (UniProt Q8IZ21),0.014
9,PTP4A1 (UniProt Q93096),0.012
10,PRAME (UniProt P78395),0.014
11,PLEKHF1 (UniProt Q96S99),0.029
12,PIK3R2 (UniProt O00459),0.272
13,PGRMC1 (UniProt O00264),0.008
14,PPCDC (UniProt Q96CD2),-0.054
15,PTPN6 isoform 4 (UniProt P29350),0.063
16,PWP2 (UniProt Q15269),-0.013
17,PHC1 (UniProt P78364),0.041
18,PHF14 (UniProt O94880),-0.038
